Laboratory results published in PubChem BioAssay AID2289 (National Center for Advancing Translational Sciences (NCATS), 2010).
Among all 340,000 compounds or so, about 3,300 (0.97%) were called active. Another 9% or so got no clear call; they are omitted. The call rests on the fitted dose curve; in most records, active means well fitted inhibition curve with a large enough effect; inconclusive means small, poorly fitted or top-dose-only effect, or effect the other way; inactive means flat fitted curve, though single readings scatter. This is one part of the list.

Assay: qHTS Assay for Modulators of miRNAs and/or Inhibitors of miR-21; further: nearly all actives have a fitted effect of over 55% in size
Settings: HeLa miR-21-FLuc reporter, luciferase luminescence, 48 h; actives lower the signal
How it was run: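 HeLa cells endogenously expressing miR-21, stably carrying CMV-driven firefly luciferase with a downstream miR-21 binding site, 2000 cells/well. Titrations up to approximately 40 uM, 48 hours; luciferase luminescence read.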
Potency means the concentration at half of the fitted maximal effect.

Potency, active:
Cc1ccsc1C(=O)NN=C1CCCCCC1 3.69 µM
COCCCNc1oc(/C=C/c2ccccc2)nc1C#N 0.464 µM
CC(C)(C)c1nnc(NC(=O)c2ccc3c(c2)OCO3)s1 1.47 µM
CN(C(=O)c1ccc2c(Cl)c3c(nc2c1)CCC3)c1ccccc1 14.7 µM
CCN(CC)c1ccc(/C=C(\C#N)C(N)=O)cc1 14.7 µM
COc1cc2ccccc2cc1C(=O)Nc1ccc(N2CCN(C)CC2)cc1 7.36 µM
Brc1ccc(-c2cn3cc(Cc4ccccc4)sc3n2)cc1 0.329 µM
COc1ccc(CNC(=O)CSCc2ccccc2Cl)cc1 13.1 µM
N#Cc1nc(/C=C/c2ccccc2)oc1NCCCN1CCOCC1 10.4 µM
CN1CCc2c(sc3c2C(=O)NC(c2cccc(OC(=O)c4cccs4)c2)N3)C1 (stereo not given) 18.5 µM
Nc1ccc(-c2nnc(-c3ccc(N)cc3)o2)cc1 3.29 µM
Fc1cccc(NCc2ccccc2-c2nnc(-c3ccccc3Cl)o2)c1 1.04 µM
Cc1ccc(NC(=O)C(=O)c2ccc(C)cc2)cc1 2.93 µM
Cc1ccc(NC(=S)NNC(=O)c2nn(C)c(C)c2Cl)cc1 5.85 µM
CCCC(=O)N1c2ccc(-c3csc(N)n3)cc2CC1C (stereo not given) 1.85 µM
CC(=O)c1cccc(OCc2cc(C(=O)N3C[C@H]4CC[C@H]3C4)no2)c1 5.21 µM
COc1cc(Cl)ccc1OCc1cc(C(=O)N2C[C@H]3CC[C@H]2C3)no1 5.21 µM
Cc1cc(N/N=C/c2ccccc2Br)nc2ccccc12 13.1 µM
CCn1c(C)cc(/C=C2/SC(=S)NC2=O)c1C 10.4 µM
COc1ccccc1-c1ccc(NC2CCCC2)nn1 13.1 µM
Cc1ccc(/C=N/c2sc3c(c2C#N)CCC3)s1 0.261 µM
CC(C)Nc1oc(-c2cccc3ccccc23)nc1C#N 13.1 µM
CCCCc1ccc(NC(=O)C2CCCO2)cc1 (stereo not given) 1.85 µM
Nc1c(C(=O)C2CC2)sc2nc3c(cc12)CCC3 1.85 µM
COc1ccccc1NC(=O)c1ccc2[nH]c(C)c(C)c2c1 5.21 µM
COc1ccc(-c2cn3ccccc3n2)cc1[N+](=O)[O-] 2.33 µM
CCSc1nnc2ccc(-c3ccc(OC)c(OC)c3)nn12 14.7 µM
c1ccc(CCc2nc3ccccc3[nH]2)cc1 9.27 µM
COc1ccc(Cn2c(SCC#N)nc3ccc(N4CCOCC4)cc3c2=O)cc1 6.56 µM
Clc1ccccc1OCc1nnc(-c2ccccc2Br)o1 4.65 µM
CCN(CC)CCN(C(=O)c1ccc2ncsc2c1)c1nc2cc3c(cc2s1)OCO3 1.04 µM
Cc1cccc(S(=O)(=O)Nc2ccc(-c3nc4ccc(C)cc4s3)cc2)c1 2.07 µM
O=c1cc(-c2ccccc2)oc2ccc(O)cc12 3.29 µM
Cc1cc(/C=C(\C#N)C(=O)Nc2ccccc2)c(C)n1-c1cccnc1 1.65 µM
CCCOc1ccccc1/C=C(\C#N)C(=O)Nc1cccnc1 8.26 µM
COC(=O)c1ccc(COc2ccccc2/C=C(\C#N)C(=O)Nc2ccc(C)cc2)cc1 7.36 µM
COc1ccc(N=Nc2c(C)[nH][nH]c2=O)cc1 10.4 µM
COc1ccc(N=Nc2c(C)n[nH]c2C)cc1 10.4 µM
CCOC(=O)c1ccc2[nH]c3c(c2c1)CCCC3NC=O (stereo not given) 16.5 µM
O=C(Cc1ccccc1F)Nc1ccc2c(c1)CCC2 3.29 µM
O=C(Cc1ccccc1F)Nc1ccc(SC(F)F)cc1 2.07 µM
O=C(Cc1ccc2c(c1)CCCC2)Nc1ccc2ccccc2c1 13.1 µM
COc1ccc2c(c1OC)C(=O)OC2Nc1nc(-c2cc3cc(Br)ccc3oc2=O)cs1 (stereo not given) 5.85 µM
Cc1cc(C(=O)CSc2ncccn2)c(C)n1-c1cccc(F)c1 0.736 µM
COc1cc(O)c2c(=O)c3c(OC)c(O)ccc3oc2c1 13.1 µM
CCn1c(=N)n(CC(=O)c2ccc(Cl)c(Cl)c2)c2ccccc21 6.56 µM
COc1ccc(C(=O)Cn2c(=N)n(C)c3ccccc32)cc1 0.736 µM
COc1ccc(C2NN=C(c3ccc(C)cc3)S2)cc1 (stereo not given) 1.17 µM
CCOc1cc(C2NN=C(c3ccc(C)cc3)S2)ccc1O (stereo not given) 4.65 µM
Cc1ccc(N/N=C(\C#N)C(=N)N2CCCCC2)cc1 0.521 µM
N#C/C(=N\Nc1ccc(Br)cc1)C(=N)N1CCOCC1 7.36 µM
N#C/C(=N\Nc1ccc(Cl)cc1)C(=N)N1CCCCCC1 0.585 µM
CCN(CC)C(=N)/C(C#N)=N/Nc1ccc(C)cc1 3.29 µM
COc1ccc(N/N=C(\C#N)C(=N)N2CCCCC2)cc1 4.65 µM
Cc1ccc(N/N=C(\C#N)C(=N)N2CCOCC2)cc1 10.4 µM
N#C/C(=N\Nc1ccccc1)C(=N)N1CCCCCC1 2.07 µM
N#C/C(=N\Nc1ccccc1F)C(=N)N1CCCCC1 1.65 µM
CCN=c1scc(-c2ccco2)n1/N=C/c1ccc(O)cc1 4.14 µM
Fc1ccc(OCc2nc(-c3cccs3)no2)cc1 6.56 µM
c1ccc(OCc2nc(-c3cccs3)no2)cc1 13.1 µM
O=[N+]([O-])c1ccccc1OCc1nc(-c2cccs2)no1 2.61 µM
COc1ccc(-c2nc3cc([N+](=O)[O-])ccc3o2)cc1 0.293 µM
Cc1ccc2oc(-c3ccccc3)nc2c1 6.56 µM
COc1cc(OC)cc(-c2nc3cc(C)ccc3o2)c1 1.65 µM
O=c1c2cn[nH]c2[nH]c(=S)n1-c1ccccc1F 0.927 µM
